We go through ten substances from ChEMBL document CHEMBL1201862, “PubChem BioAssay data set” (2004).

The campaign covered roughly 57,000 sequences. About 2,500 (4.4%) were called active. Rule as the data show it: active = GI50 up to about 1.1 µM and inactive = higher. The list is a sample of the results. Entries with a potency or affinity are not part of this list.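 Cultured in 96-well plates, cells were exposed to test compound for 48 hours across five concentrations. GI50 = concentration required for 50% inhibition of growth.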

This test relates to OVCAR-5. Put plainly: NCI tumour cell line growth inhibition, 48 h.
Substance “mu-(1,7-nanodiamine-N,N')bis-(cis-aminedichloroplatimum (II)), CHEMBL2146215” returned a GI50 of more than 100 µM.

CISPLATIN, CHEMBL11359 came in with a GI50 of 4.51 µM.

Consider “[Bis(aminomethyl)pentamethylenesilane]dichloropaltinum(II), CHEMBL2146202”, for which the GI50 came to 3.38 µM.

Substance “[Bis(aminomethyl)ethylmethylsilane]tetrachloroplatinum(IV), CHEMBL2146192” had a GI50 of 6.49 µM.

“[Bis(aminomethyl)pentamethylenesilane]tetrachloropaltinum(IV), CHEMBL2146204” yielded a GI50 of 6.27 µM.

Regarding “cis-Bis[[(trimethylsilyl)methyl]amino]tetrachloroplatinum(IV), CHEMBL2146191”, the GI50 was 30.3 µM.

“[Bis(aminomethyl)dimethylsilane]tetrachloroplatinum(IV), CHEMBL2146190” had a GI50 of 7.29 µM.

With “[Bis(aminomethyl)dimethylsilane]dichloroplatinum (II), CHEMBL2146201”, the GI50 was determined as 30.5 µM.

Substance “[Bis(aminomethyl)tetramethylenesilane]dichloropaltinum(II), CHEMBL2146205” had a GI50 of 7.55 µM.

For the substance “[Bis(aminomethyl)tetramethylenesilane]tetrachloropaltinum(IV), CHEMBL2146189”, the GI50 turned out to be 4.22 µM.
